# Laboratory results taken from PubChem BioAssay (Tox21).
# Values joined by “and” are separate entries in the source; they are usually repeats but may differ in a detail not shown here. Equal entries are not always repeated. Records with an inconclusive call do not appear. A structure can be active in one record and inactive in another. Active and inactive are the calls of the source. The call rests on the fitted dose curve; in most records, active means well fitted cell-killing curve with a large enough effect in the repeat runs; inconclusive means weak or mixed curves; inactive means flat fitted curve, though single readings scatter.
# Assay: qHTS RealTime-Glo MT Cell Viability Assay in HepG2 cells - 24 hour (AID 1224867); further: nearly all actives have a fitted effect of over 50% in size
# Conditions: RealTime-Glo luminescence; series mostly up to 76.8 µM; activity change, negative = cytotoxicity: at the top concentration
# Text: U.S. Tox21 Program National Center for Advancing Translational Sciences [NCATS] NIH Chemical Genomics Center [NCGC] U.S. Environmental Protection Agency [EPA] National Institutes of Environmental Health Sciences [NIEHS] National Toxicology Program [NTP] U.S. Food and Drug Administration [FDA] Tox21 Assay Overview: Measure of cell viability is critical in the cell-base assay. Analysis of cell viability is necessary for the characterization of cell responses to cytotoxic drugs and environmental stress. A RealTime-Glo MT Cell Viability Assay to monitor cell viability in real time of continues cell culture during 40 hours of compound treatment was used to screen Tox21 10K library compounds in HepG2 cells. The RealTime-Glo MT Cell Viability Assay is a nonlytic, homogeneous, bioluminescent method to measure cell viability in real time using a simple, plate-based method. The assay involves adding NanoLuc luciferase and a cell-permeant prosubstrate to cells in culture. Viable cells reduce the proprietary prosubstrate to generate a substrate for NanoLuc luciferase. This substrate diffuses from cells into the surrounding culture medium, where it is rapidly used by the NanoLuc Enzyme to produce a luminescent signal. The signal correlates with the number of viable cells, making the assay well suited for cytotoxicity studies.
# Tox21 Assay Protocol Summary: The mixture of HepG2 cell suspension and reagents were dispensed at 600cells/6 ul/well in 1536-well tissue culture treated black solid bottom plates using a Multidrop dispenser. After the assay plates were incubated at a 37 C/5% CO2 incubator for 5 hours, 23 nL of compounds dissolved in DMSO, positive and negative controls was transferred to the assay plate by a pintool work station. The plates were incubated at 37 C for 40 hours. The luminescence intensity were measured at 0h, 8h, 16h, 24h, 32h and 40h time points using ViewLux plate reader during compound treatment.
# On the % scale 0 is the no-effect control and ±100 the full control effect; potency means the concentration at half of the fitted maximal effect.
SMILES,"activity change, negative = cytotoxicity",Potency
CCCCCC[N+](=O)[O-],1.98% (inactive),–
O=C(CCl)c1ccc(Cl)cc1Cl,–,inactive and 19 µM (active)
O=C(CBr)OCc1ccccc1,2.37% (inactive),–
c1ccc(CN2CCNCC2)cc1,0.947% [at 200 µM] (inactive),–
C=CC(C)=O,0.429% (inactive),–
O=NN1CCNCC1,-1.13% (inactive),–
O=C(O)C1(c2ccc3c(c2)OC[C@H](Cc2ccc(-c4ccccc4)cc2)[C@H]3O)CCCC1,-22.4% (inactive),–
CCOC(=O)CBr,1.28% (inactive),–
CCOP(=O)(OCC)O/C(=C/Cl)c1ccc(Cl)cc1Cl,-20.8% (inactive),–
COc1nn(C(=O)NS(=O)(=O)c2ccccc2OC(F)(F)F)c(=O)n1C,1.2% (inactive),–
ClCc1cccc(Cl)c1,0.498% [at 35.3 µM] (inactive),–
Nc1ccc(N=Nc2ccc(-c3ccc(N=Nc4c(S(=O)(=O)O)cc5cc(S(=O)(=O)O)c(N=Nc6ccccc6)c(O)c5c4N)cc3)cc2)c(N)c1,3.94% [at 35.3 µM] (inactive),–
CC(C)(CCl)C(=O)Cl,-4.74% (inactive),–
IC(I)=C(I)I,–,549 nM (active)
O=S1(=O)OC(c2cc(Br)c(O)c(Br)c2)(c2cc(Br)c(O)c(Br)c2)c2ccccc21,-20.3% (inactive),–
CCCCN(N=O)C(=N)N[N+](=O)[O-],1.31% (inactive),–
CO/N=C(/C(=O)OC)c1ccccc1COc1ccccc1C,-16% (inactive),–
COC(=O)C(Br)CBr (stereo not given),0.187% (inactive),–
Cc1ccc(N)cc1C,1.24% (inactive),–
CCOP(=S)(OCC)Oc1cc(Cl)c(Br)cc1Cl,-5.88% (inactive),–

SMILES,"activity change, negative = cytotoxicity",Potency
Oc1ccc(Cl)c(Cl)c1Cl,-5.08% (inactive),–
NCC(CC(=O)O)c1ccc(Cl)cc1 (stereo not given),-0.0323% [at 0.29 µM] (inactive),–
CCCCCCC#N,-2.34% (inactive),–
CCOP(=O)(OCC)Oc1ccc([N+](=O)[O-])cc1,–,inactive
Cc1ccc2ccccc2c1,1.64% (inactive),–
COCC(C)N(C(=O)CCl)c1c(C)csc1C (stereo not given),-8.4% (inactive),–
C[N+](C)(C)CCCl,0.181% (inactive),–
CNP(=O)(OC)Oc1ccc(C(C)(C)C)cc1Cl (stereo not given),-13.1% (inactive),–
CCO[C@H]1O[C@@H]2OC3(C)CC[C@H]4[C@H](C)CC[C@@H]([C@H]1C)[C@@]24OO3,-3.23% [at 35.3 µM] (inactive),–
C=C(C#N)CCC#N,-1.23% (inactive),–
O=C1c2ccccc2C(=O)C1C(=O)C(c1ccccc1)c1ccccc1,-6.91% [at 35.3 µM] (inactive),–
Cc1c(F)c(F)c(COC(=O)C2C(/C=C(\Cl)C(F)(F)F)C2(C)C)c(F)c1F (stereo not given),-12.6% (inactive),–
COc1nn(CSP(=S)(OC)OC)c(=O)s1,-8.5% (inactive),–
CC(Cl)Cl,-1.19% (inactive),–
C=CCOC(C)=O,-2.78% (inactive),–
CCOc1nc(F)cc2nc(S(=O)(=O)Nc3c(Cl)cccc3Cl)nn12,1.13% (inactive),–
[O-][Cl+]O,0.5% (inactive),–
O=C(C(Cl)(Cl)Cl)C(Cl)(Cl)Cl,-1.02% (inactive),–
Clc1ccc(C(OCCN2CCCCC2)c2ccccc2)cc1 (stereo not given),-23% [at 35.3 µM] (inactive),–
C=CC(=O)OC(C)(C)C,0.0585% (inactive),–
